15 compounds from PubChem BioAssay (NCATS) can be followed below.

The structures appear in SMILES notation. Unmarked numbers belong to inactive results. Inconclusive results are not listed. The source made the active and inactive calls. Calls follow the shape of the dose curve; as a rule, active = well fitted curve in the direction sought with a large enough effect; inconclusive = small, poorly fitted or top-dose-only effect, or another doubt; inactive = no such curve, though single readings can be large; an effect the other way counts as inactive or inconclusive.

Assay [1] relates to Nanoluciferase (engineered Oplophorus gracilirostris luciferase). Put plainly: Primary Nanoluciferase (NLuc) qHTS assay for identification of artifact compounds. (AID 1845222). An outline of the steps: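 Diluted conditioned medium from NLuc-expressing S16 cells treated with compounds for 15 min at room temperature, then Nano-Glo substrate added; luminescence read after 5 min. Percent inhibition versus no-enzyme and DMSO controls fitted to 4-parameter Hill equation.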
Background: Quantitative high-throughput screening tests each substance at several concentrations.

A short description of assay [2]: Quantitative High-Throughput drug screen in 47 multiple myeloma cell lines against the NCATS MIPE library collection: Delta47_JCRB cell viability assay (AID 1918925; also: nearly all actives have a fitted effect of over 45% in size; also: potency is read from the fitted curve at half-maximal effect). An outline of the steps: (§1)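 qHTS of the MIPE 4.0 collection: 500 myeloma cells/well, 48 h drug exposure at 37C in 5% CO2, then CellTiter-Glo for 5 min at room temperature before luminescence reading.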

Assay [3] in a line: Quantitative High-Throughput drug screen in 47 multiple myeloma cell lines against the NCATS MIPE library collection: ARD_JJKsccE7 cell viability assay (AID 1918929; also: potency is read from the fitted curve at half-maximal effect). An outline of the steps:
as §1

Assay [4] in a line: Quantitative High-Throughput drug screen in 47 multiple myeloma cell lines against the NCATS MIPE library collection: KHM11_PLB cell viability assay (AID 1918962). Also: nearly all actives have a fitted effect of over 35% in size. Also: potency is read from the fitted curve at half-maximal effect. An outline of the steps:
(§2)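 Myeloma cell lines, 500 cells per well, exposed to MIPE 4.0 library compounds for 48 h at 37C, 5% CO2. Viability from ATP by CellTiter-Glo luminescence; normalised to DMSO (100%) and media-only (0%) wells.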

Assay [5] can be described thus: Quantitative High-Throughput drug screen in 47 multiple myeloma cell lines against the NCATS MIPE library collection: JIM1_ECACC cell viability assay (AID 1918964; also: potency is read from the fitted curve at half-maximal effect). An outline of the steps: as §1
The nature of assay [6]: Quantitative High-Throughput drug screen in 47 multiple myeloma cell lines against the NCATS MIPE library collection: INA6_PLB cell viability assay (AID 1918965; also: potency is read from the fitted curve at half-maximal effect; nearly all actives have a fitted effect of over 55% in size). In short, it runs like this: as §2
Assay [7] is described as follows: Quantitative High-Throughput drug screen in 47 multiple myeloma cell lines against the NCATS MIPE library collection: JJN3_DSMZ cell viability assay (AID 1918966; also: nearly all actives have a fitted effect of over 50% in size; also: potency is read from the fitted curve at half-maximal effect). In short, it runs like this: as §1
Assay [8] can be described thus: Quantitative High-Throughput drug screen in 47 multiple myeloma cell lines against the NCATS MIPE library collection: H1112_PLB cell viability assay (AID 1918967; also: nearly all actives have a fitted effect of over 30% in size; also: potency is read from the fitted curve at half-maximal effect). In short, it runs like this:
as §1

Assay [9] can be described thus: Quantitative High-Throughput drug screen in 47 multiple myeloma cell lines against the NCATS MIPE library collection: Karpas25_ECACC cell viability assay (AID 1918968; also: nearly all actives have a fitted effect of over 35% in size; also: potency is read from the fitted curve at half-maximal effect). An outline of the steps: as §1
Assay [10] is described as follows: Quantitative High-Throughput drug screen in 47 multiple myeloma cell lines against the NCATS MIPE library collection: KMS12BM_JCRB cell viability assay (AID 1918971). Also: nearly all actives have a fitted effect of over 35% in size. Also: potency is read from the fitted curve at half-maximal effect. In short, it runs like this:
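Steps: seed 500 cells per well; pin-transfer MIPE 4.0 library; incubate 48 h at 37C, 5% CO2, humidified; add CellTiter-Glo, 5 min room temperature; read luminescence.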

The nature of assay [11]: Quantitative High-Throughput drug screen in 47 multiple myeloma cell lines against the NCATS MIPE library collection: FR4_PLB cell viability assay (AID 1918924; also: nearly all actives have a fitted effect of over 35% in size). An outline of the steps:
as §2

The nature of assay [12]: Quantitative High-Throughput drug screen in 47 multiple myeloma cell lines against the NCATS MIPE library collection: EJM_DSMZ cell viability assay (AID 1918926; also: nearly all actives have a fitted effect of over 30% in size; also: potency is read from the fitted curve at half-maximal effect). An outline of the steps: as §1
The nature of assay [13]: Quantitative High-Throughput drug screen in 47 multiple myeloma cell lines against the NCATS MIPE library collection: AMO1_DSMZ cell viability assay (AID 1918927; also: nearly all actives have a fitted effect of over 30% in size; also: potency is read from the fitted curve at half-maximal effect). An outline of the steps: as §1
The nature of assay [14]: Quantitative High-Throughput drug screen in 47 multiple myeloma cell lines against the NCATS MIPE library collection: ARP1_JJKsccF8 cell viability assay (AID 1918928; also: nearly all actives have a fitted effect of over 40% in size; also: potency is read from the fitted curve at half-maximal effect). In short, it runs like this:
(§3)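 Myeloma cells, 500 per well, were exposed to MIPE 4.0 drugs by pin transfer for 48 h at 37 °C, 5% CO2. Viability was read as ATP luminescence with CellTiter-Glo, normalised to DMSO-only (100%) and medium-only (0%) wells.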

A short description of assay [15]: Quantitative High-Throughput drug screen in 47 multiple myeloma cell lines against the NCATS MIPE library collection: Karpas620_DSMZ cell viability assay (AID 1918959). Also: nearly all actives have a fitted effect of over 30% in size. Also: potency is read from the fitted curve at half-maximal effect. In short, it runs like this: as §2
Assay [16] in a line: Quantitative High-Throughput drug screen in 47 multiple myeloma cell lines against the NCATS MIPE library collection: KMM1_JCRB cell viability assay (AID 1918960). Also: nearly all actives have a fitted effect of over 30% in size. Also: potency is read from the fitted curve at half-maximal effect. An outline of the steps: as §3
Assay [17] can be described thus: Quantitative High-Throughput drug screen in 47 multiple myeloma cell lines against the NCATS MIPE library collection: KMS27_JCRB cell viability assay (AID 1918970). Also: nearly all actives have a fitted effect of over 30% in size. Also: potency is read from the fitted curve at half-maximal effect. To be noted: KMS27 myeloma cells, CellTiter-Glo ATP viability, 48 h; viability (% of DMSO): at 45.8 µM (top of the series). An outline of the steps: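 Myeloma cells (500 per well) were exposed to MIPE 4.0 compounds for 48 h at 37 °C, 5% CO2; viability was read as ATP luminescence with CellTiter-Glo, normalized to DMSO-only (100%) and media-only (0%) wells.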
(ATP-based viability assays read luminescence as a measure of living cells.)

The nature of assay [18]: Quantitative High-Throughput drug screen in 47 multiple myeloma cell lines against the NCATS MIPE library collection: JIM3_ECACC cell viability assay (AID 1918963; also: nearly all actives have a fitted effect of over 35% in size; also: potency is read from the fitted curve at half-maximal effect). An outline of the steps: as §2
Assay [19] in a line: Quantitative High-Throughput drug screen in 47 multiple myeloma cell lines against the NCATS MIPE library collection: Karpas417_ECACC cell viability assay (AID 1918961). Also: potency is read from the fitted curve at half-maximal effect. The note with it: Karpas417 myeloma viability, CellTiter-Glo ATP luminescence, 48 h; viability (% of DMSO): at 45.8 µM (top of the series). An outline of the steps:
as §2

Consider `CCc1cccc(CC)c1NC(=O)N1Cc2[nH]nc(NC(=O)c3ccc(N4CCN(C)CC4)cc3)c2C1`, for which the Potency entry in [1] and in assay [5] was “inactive” each time. Moreover, the Potency was 5.9 µM (active) in assay [2]; 1.18 µM (active) in [3]; 16.6 µM (active) in assay [4]; 4.69 µM (active) in assay [6]; 1.66 µM (active) in [7]; 20.9 µM (active) in [8]. Further, the Potency in assay [9] was 13.2 µM (active); in assay [10], 18.7 µM (active).
Turning to `COc1cc2ncn(-c3cc(OCc4ccccc4S(C)(=O)=O)c(C#N)s3)c2cc1OC`, the Potency result in assay [11], in assay [2], in assay [13], in assay [14], in assay [3] and in [15] was “inactive” each time. Also, the Potency result in assay [16], in assay [4] and in assay [17] was “inactive” in each case. In addition, the Potency in assay [12] was 3.72 µM (active).
As to `O=C(Nc1cccc(C(F)(F)F)c1)Nc1cc(S(=O)(=O)NC2CC2)ccc1-c1ccsc1`, the Potency result in assay [1], in assay [12], in assay [3], in [15], in assay [16] and in assay [5] was “inactive” throughout. For the same compound, the values for the Potency in [18] and in assay [9] were 23.5 µM (active) and 26.4 µM (active), respectively.
As to `Cc1cc(C(C)Nc2ccccc2)c2nc(N3CCOCC3)cc(=O)n2c1` (stereo not drawn), the Potency result in assay [1] and in assay [7] was “inactive” each time. Moreover, the Potency in [2] was 9.35 µM (active); in assay [13], 18.7 µM (active); in [4], 1.48 µM (active); in [18], 14.8 µM (active); in assay [6] it was 18.7 µM (active).
Consider `Clc1ccc(C2(c3ccc(-c4cn[nH]c4)cc3)CCNCC2)cc1`, for which, in assay [1], the Potency entry was “inactive”. Besides, the Potency is 1.32 µM (active) in [2]; 20.9 µM (active) in assay [12]; 23.5 µM (active) in assay [14]; 11.8 µM (active) in [4]; 26.4 µM (active) in assay [18]; 5.9 µM (active) in assay [6]. The Potency in assay [7] was 20.9 µM (active); in assay [8] it was 16.6 µM (active); in assay [9], 3.72 µM (active); in assay [10] it was 23.5 µM (active).
Regarding `CCN1CCC(n2cc(CNc3cc(Cl)c4ncc(C#N)c(Nc5ccc(F)c(Cl)c5)c4c3)nn2)CC1`, the Potency result in assay [1] and in assay [16] was “inactive” throughout. Moreover, the Potency in [2] is 14.8 µM (active); in assay [12] it was 10.5 µM (active); in assay [13], 6.62 µM (active); in [3] it was 5.9 µM (active); in assay [15], 5.9 µM (active); in assay [4] it was 16.6 µM (active). Besides, the Potency in [18] was 14.8 µM (active); in [6], 20.9 µM (active); in [7], 20.9 µM (active); in assay [9] it was 18.7 µM (active); in [10], 9.35 µM (active).
As to `CCNC(=O)c1noc(-c2cc(C(C)C)c(O)cc2O)c1-c1ccc(CN2CCOCC2)cc1`, the Potency entry in [1] and in [17] was “inactive” in each case. In addition, the Potency in [2] was 0.0662 µM (active); in [4], 0.0833 µM (active); in assay [18], 0.0743 µM (active); in assay [6], 0.0833 µM (active); in assay [9] it was 0.0332 µM (active).
With `CC1=C[C@@H]2[C@@H]([C@@H](O)C[C@@]3(C)[C@H]2C[C@@H](C)[C@]3(O)C(=O)CO)[C@@]2(C)Cc3cnn(-c4ccccc4)c3C=C12`, the Potency entry in [1] and in [17] was “inactive” each time. Further, the Potency in assay [13] is 5.26 µM (active); in assay [3], 0.0059 µM (active); in assay [16] it was 0.0105 µM (active); in assay [18], 26.4 µM (active); in assay [7] it was 23.5 µM (active); in assay [9], 0.0083 µM (active). In [10], the Potency was 18.7 µM (active).
As to `O=C(CC12CC3CC(CC(C3)C1)C2)Nc1cccc2nc(NCCNCCO)ccc12`, the Potency entry in assay [1] is “inactive”. The Potency in [2] was 2.64 µM (active); in assay [12] it was 11.8 µM (active); in assay [13] it was 20.9 µM (active); in assay [3], 18.7 µM (active); in assay [19], 1.48 µM (active); in [4], 5.26 µM (active). The Potency in assay [18] was 9.35 µM (active); in [6] it was 9.35 µM (active); in [7], 9.35 µM (active); in assay [8] it was 7.43 µM (active); in assay [9] it was 5.9 µM (active); in [17] it was 18.7 µM (active). Also, in [10], the Potency was 18.7 µM (active).
In the case of `CC(=O)OCC(=O)[C@@]12OC(C)(C)O[C@H]1C[C@H]1[C@@H]3C[C@H](F)C4=CC(=O)C=C[C@]4(C)[C@@]3(F)[C@@H](O)C[C@@]12C`, the Potency entry in assay [11], in assay [2], in assay [12], in assay [13], in assay [15] and in assay [4] was “inactive” throughout. Besides, the Potency result in [18], in [5], in [8] and in assay [17] was “inactive” each time. Besides, the Potency in assay [14] was 0.0264 µM (active); in assay [3], 0.0148 µM (active).
For the compound `Cc1csc(-c2nnc(Nc3ccc(Oc4ncccc4-c4ccnc(N)n4)cc3)c3ccccc23)c1`, the Potency entry in [1] was “inactive”. The Potency in [2] is 23.5 µM (active); in assay [13], 2.96 µM (active); in assay [14] it was 5.26 µM (active); in assay [3], 23.5 µM (active); in assay [16], 14.8 µM (active); in [4], 23.5 µM (active). Also, in assay [7], the Potency is 18.7 µM (active).
Consider `Cc1cc(-c2ncc(CC(=O)Nc3ccc(-c4cnccn4)cn3)cc2C)ccn1`, for which the Potency result in [1] is “inactive”. Besides, the Potency was 14.8 µM (active) in assay [2]; 11.8 µM (active) in [13]; 9.35 µM (active) in assay [3]; 14.8 µM (active) in [4]; 10.5 µM (active) in assay [6]; 6.62 µM (active) in [7]. For the same compound, the Potency in assay [9] is 10.5 µM (active); in assay [10], 6.62 µM (active).
Consider `CN1CCN(c2cccc(Nc3nc4c(-c5ccc(S(C)(=O)=O)cc5)cccn4n3)c2)CC1`, for which the Potency result in [1] and in assay [9] was “inactive” in each case. Moreover, the Potency in [13] is 4.18 µM (active); in assay [15], 0.833 µM (active); in assay [16] it was 1.66 µM (active); in assay [4] it was 2.35 µM (active); in assay [18], 2.96 µM (active); in assay [5], 0.662 µM (active). Moreover, the Potency was 0.59 µM (active) in assay [6], 2.35 µM (active) in assay [8], 1.32 µM (active) in assay [17] and 9.35 µM (active) in [10].
For `CCCCCOC(=O)Nc1nc(=O)n([C@@H]2O[C@H](C)[C@@H](O)C2O)cc1F` (stereo partly drawn), the Potency entry in assay [11], in [2], in assay [12], in assay [13], in [14] and in [3] was “inactive” in each case. The Potency entry in assay [15], in assay [16], in assay [18], in assay [5], in [7] and in [8] was “inactive” in each case. For the same compound, the Potency result in [17] and in assay [10] was “inactive” throughout. In addition, the Potency in assay [9] was 18.7 µM (active).
`COc1cc(CNC(=O)CCCCC=CC(C)C)ccc1O`: the Potency entry in [11], in assay [2], in assay [13], in assay [14], in assay [3] and in assay [15] was “inactive” each time. In addition, the Potency result in assay [16], in [4], in assay [18], in assay [8], in [9] and in [10] was “inactive” each time. Further, the Potency in assay [12] was 10.5 µM (active).
